# Out of some 330,000 compounds screened, about 4,100 (1.2%) were called active. No stated cut-off is given here; in the data, active means inhibition above about 50%; inactive means the rest. The list comes from a sample in which actives are over-represented; it also holds similar structures and randomly drawn compounds.
# Target: Sentrin-specific protease 8 (Homo sapiens) (UniProt Q96LD8)
# Experiment: blockers of human SENP8 peptidase activity – biochemical, luminescence, primary screen (AID 2540)
# Details: purified SENP8, Z-RLRGG-aminoluciferin cleavage, at 10 µM, hits give high values
# Sequence of Sentrin-specific protease 8 (Homo sapiens) (Q96LD8 whole entry, looked up): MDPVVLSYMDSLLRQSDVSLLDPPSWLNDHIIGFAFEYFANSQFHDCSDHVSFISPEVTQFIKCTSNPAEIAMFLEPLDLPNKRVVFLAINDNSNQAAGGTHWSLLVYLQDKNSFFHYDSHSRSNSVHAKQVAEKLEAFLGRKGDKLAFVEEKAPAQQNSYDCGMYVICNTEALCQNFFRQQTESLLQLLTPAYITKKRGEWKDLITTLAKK
row,SMILES,inhibition
1,Cc1nn(-c2ccccc2)c2c1C(=O)NC(=O)C(C)(C)C2,4.21% (inactive)
2,COc1ccc(CN2CCN(C(=O)c3cc(C4CC4)nn3-c3ccccc3)CC2)cc1F,-8.29% (inactive)
3,N#Cc1cc([N+](=O)[O-])ccc1NC(=O)COC(=O)c1cnccn1,-2.92% (inactive)
4,COc1ccc(C2=Nc3cc(C)ccc3OC2)cc1,67.5% (active)
5,Cc1ccc(OCc2nc3ccccc3n2C)cc1,51.5% (active)
6,CN(CCOc1ccccc1)Cc1nc2cc(Cl)ccc2c(=O)[nH]1,0.32% (inactive)
7,Cc1cccc(NC(=O)/C=C/c2ccc3c(c2)OCO3)n1,73.5% (active)
8,C=CCNC(=S)N1CCN(CCN=Cc2c(C)[nH]n(-c3ccc([N+](=O)[O-])cc3)c2=O)CC1,61.4% (active)
9,CC(=O)NNc1cc(=O)c2c(=O)n(C)c(=O)n(C)c2[nH]1,5.83% (inactive)
10,CCCn1c(CCNc2nc(-c3ccc(OC)cc3)cs2)nc2ccccc21,1.24% (inactive)
11,CC(CNc1ccc([N+](=O)[O-])c2cccnc12)Nc1c([N+](=O)[O-])cc(C(F)(F)F)cc1[N+](=O)[O-] (centres undefined),-1.48% (inactive)
12,O=C(CCCCO)c1ccc(O)c(Cl)c1,-4.6% (inactive)
13,CCOC(=O)c1cnc(COc2ccccc2Cl)[nH]c1=O,-10.8% (inactive)
14,CCOC(=O)c1sc(NC(=O)c2sc(C)nc2C)nc1C,13.7% (inactive)
15,Cc1[nH]n(-c2ccccc2)c(=O)c1N=Nc1ccccc1C(=O)N1CCCCC1,-1.4% (inactive)
16,O=c1[nH]cnc(O)c1C(c1ccc(F)cc1)c1c(O)nc[nH]c1=O,-12.7% (inactive)
17,CCOC(=O)CSc1nnc(-c2ccc([N+](=O)[O-])cc2)o1,1.65% (inactive)
18,CCC(=O)Nc1ccc2nn(-c3ccc(F)cc3)nc2c1,63.6% (active)
19,Fc1ccc2nc(N3CCCCC3)sc2c1,72.2% (active)
20,Cc1cc(Nc2ccc(Br)cc2)nc2ccccc12,-6.96% (inactive)
21,N/C(=N\OC(=O)c1cc(-c2ccccc2)nc2ccccc12)c1ccncc1,-5.5% (inactive)
22,CCC1C/C(=C/c2cccs2)C(=O)/C(=C/c2cccs2)C1 (centres undefined),-8.62% (inactive)
23,O=C(COC(=O)c1ccccn1)NNC(=O)c1ccc(Br)cc1,0.814% (inactive)
24,CCc1ccc(NC(=O)COC(=O)c2cccs2)cc1,11.2% (inactive)
25,CC(C)CCN(C(=O)c1csnn1)C(C(=O)NC1CCCC1)c1ccccc1 (centres undefined),-0.251% (inactive)

row,SMILES,inhibition
1,CCCc1cc(C(=O)Nc2ccc(C(=O)OC)cc2)cs1,-3.33% (inactive)
2,Cc1ccccc1NS(=O)(=O)CCCCC(Cl)(Cl)Cl,7.88% (inactive)
3,CSCc1ccc(C(=O)Nc2cc(C)cc(C)c2)cc1,72.8% (active)
4,CC1=NN(C(N)=S)C(=O)C1N=Nc1cc(Cl)ccc1Cl (centres undefined),70.4% (active)
5,COc1ccc(C2/C=C\CN(S(=O)(=O)c3cccs3)CC(=O)N2Cc2ccc(F)cc2)cc1 (centres undefined),-0.424% (inactive)
6,Cc1ccc(-c2nc3ccccc3[nH]2)cc1N,87.1% (active)
7,O=C(Nc1cccnc1Cl)c1cc(-c2ccccc2O)on1,-7.17% (inactive)
8,CCOc1ccc(C(=O)Nc2cccc(-c3ccc4nncn4n3)c2)cc1,-9.4% (inactive)
9,COC(=O)c1ccc(NCC(=O)N2CCCCCC2)cc1,-5.06% (inactive)
10,CCOC(=O)C1(Cc2cccc(OC)c2)CCN(Cc2csc(C(C)=O)c2)CC1,-11.2% (inactive)
11,CSc1sc(C(=O)NC(=O)NCc2cccnc2)c(C)c1-c1ccon1,4.14% (inactive)
12,COC(=O)Cc1ccc(OCC(=O)NC2CCCC2)cc1,-7.77% (inactive)
13,CCOC(=O)c1cc2cc3ccccc3cc2oc1=O,-4.84% (inactive)
14,COc1ccc(/C=C2\SC(=S)N(CC(=O)NNC(=O)c3ccncc3)C2=O)cc1,-3.25% (inactive)
15,COc1cccc(/C=C/C(=O)OCC(=O)N2CCN(c3ccccc3)CC2)c1,-5.84% (inactive)
16,COc1ccc(-c2cc3ccc(OCc4nn[nH]n4)cc3oc2=O)cc1,39.6% (inactive)
17,Cc1cc(C(=O)Nc2nnc(C3CC3)s2)c(C)s1,74.1% (active)
18,COc1cccc(Nc2nc(N)c([N+](=O)[O-])c(NCc3ccco3)n2)c1,-2.27% (inactive)
19,COCCOC(=O)c1sc(=S)n(CCOC)c1N,-1.86% (inactive)
20,Cc1ccc(C(=O)N/C(=C/c2cccnc2)C(=O)O)cc1,-10.8% (inactive)
21,CCN(Cc1ccccc1)C(=O)CN1C(=S)NC(C)(C)CC1C (centres undefined),-3.88% (inactive)
22,O=C(Nc1nnc(C2CC2)s1)c1ccccn1,20.9% (inactive)
23,CC(C)CC(=O)N/C(N)=N/c1nc2ccccc2s1,17% (inactive)
24,COc1cc(/C=C(\C#N)c2nc3c(s2)CC(C)CC3)ccc1O (centres undefined),-4.73% (inactive)
25,CCOc1ccc(-n2c(SCC(N)=O)nnc2-c2ccco2)cc1,-1.84% (inactive)

row,SMILES,inhibition
1,O=C(COC(=O)c1cnc(Cl)c(Cl)c1)NCc1ccco1,-1.98% (inactive)
2,COc1cccc(NC(=O)CSc2nnc(C3CCCCC3)n2N)c1,6.19% (inactive)
3,O=C(Nc1c2c(nn1-c1ccccc1)CS(=O)(=O)C2)C1CCCC1,-3.98% (inactive)
4,COc1ccc(C(=O)NC(=S)Nc2ccc(Cl)cn2)cc1OC,-13.1% (inactive)
5,Cc1cccc2cc3c(N)c(C(=O)N4CCCc5ccccc54)sc3nc12,-4.99% (inactive)
6,COc1ccccc1-c1nnc(-c2ccc(F)cc2)o1,24.5% (inactive)
7,CN(CC(=O)NC1CCCC1)S(=O)(=O)c1cnc[nH]1,-8.57% (inactive)
8,CCCCNC(=O)C1CCCNC1=O (centres undefined),-10.4% (inactive)
9,C=CCN(c1ccc(C(=O)Nc2cc(C)cc(C)c2)cc1)S(C)(=O)=O,3.93% (inactive)
10,CN(CC(=O)NCc1cccnc1)S(=O)(=O)c1cc(Cl)ccc1Cl,3.65% (inactive)
11,CC[N+](C)(CC)CCC[n+]1c(-c2ccccc2)c2cc(N)ccc2c2ccc(N)cc21,96.5% (active)
12,O=C1/C(=C/c2cccs2)CCC1C1CCCC1 (centres undefined),80.6% (active)
13,CCC1(CC)NC(=O)N(Cc2nc3ccccc3s2)C1=O,-5% (inactive)
14,O=C(CCc1nc2ccccc2c(=O)[nH]1)OCC(=O)c1cccc(Cl)c1,-5.04% (inactive)
15,COc1ccc(N=C(C)c2sc3ccccc3c2O)cc1,74% (active)
16,Nc1ccc2nn(-c3ccc(Cl)cc3)nc2c1,86.7% (active)
17,O=c1c2ccccc2ncn1/N=C/c1ccccc1,80.9% (active)
18,CC(C)Cn1c(N)c(C(=O)NCc2cccs2)c2nc3ccccc3nc21,90% (active)
19,COC(=O)c1ccc(C)c(NC(=O)C2CC(=O)N(C3CCCC(C)C3C)C2)c1 (centres undefined),-6.55% (inactive)
20,Brc1ccc(-c2nnc(-c3ccccc3)o2)o1,35.5% (inactive)
21,Cc1nnc2n1N=C(c1ccccc1)CS2,1.54% (inactive)
22,COc1ccc(CCNC(=O)CCn2c(=O)c3ccccc3n(CC(=O)NCC3CCCO3)c2=O)cc1OC (centres undefined),-9.64% (inactive)
23,Cc1cc(=O)n2[nH]c(-c3cccc(Cl)c3)cc2n1,-14% (inactive)
24,CCCc1ccc(OCCNC(=O)c2ccccc2Br)cc1,7.2% (inactive)
25,COCc1nnc(NC(=O)c2ccc3c(c2)OCO3)s1,0.871% (inactive)

row,SMILES,inhibition
1,CN(C)c1cc(-c2ccc(F)cc2)oc(=O)c1Cl,2.47% (inactive)
2,Cc1nonc1C(=O)N/N=C/c1ccc(O)cc1,97.5% (active)
3,CC1(C)C/C(=N/Nc2ccc([N+](=O)[O-])cc2[N+](=O)[O-])C(C)(C)O1,-5.03% (inactive)
4,Nc1nc(NCC(=O)O)nc(N2CCCCCC2)c1[N+](=O)[O-],-1.61% (inactive)
5,CNS(=O)(=O)c1cccc(C(=O)OCC(=O)N2c3ccccc3NC(=O)C2(C)C)c1,-16.6% (inactive)
6,CC(C)CCN1CCN(C/C=C/c2ccco2)CC1CCO (centres undefined),4.76% (inactive)
7,COc1ccc2oc(-c3cccc(NC(=O)CSc4ccc(Cl)cc4)c3)nc2c1,-5.16% (inactive)
8,CC(C(=O)N1CCOCC1)N1c2cccc3cccc(c23)S1(=O)=O (centres undefined),3.41% (inactive)
9,COc1ccc([N+](=O)[O-])cc1-c1nc2ccccc2nc1-c1ccccc1,12.3% (inactive)
10,CCC(C)NC(=O)/C=C/c1ccc(S(=O)(=O)NCc2ccco2)cc1 (centres undefined),-7.51% (inactive)
11,O=C1/C(=C/c2cccs2)SC(=S)N1C1CCS(=O)(=O)C1 (centres undefined),10.2% (inactive)
12,O=c1[nH]c(CCl)nc2cc(-c3ccc(Cl)cc3)sc12,90.6% (active)
13,COc1cc(SC)ccc1C(=O)Nc1nc(C)cs1,97.6% (active)
14,Cc1ccc(NC(=O)Nc2nnc(-c3ccncc3)s2)cc1,-9.37% (inactive)
15,Cc1cccc(Nc2ccccc2C(=O)NCc2ccco2)c1C,-4.58% (inactive)
16,O=C(NCc1ccccc1Cl)C1CCCN1S(=O)(=O)c1ccc(F)cc1 (centres undefined),-7.31% (inactive)
17,CC(NC(=O)Nc1ccccc1)C(c1cccs1)N1CCN(c2ccccc2)CC1 (centres undefined),-7.79% (inactive)
18,COc1ccc(/C=C2\SC(=O)N(CCC(=O)NCCCn3ccnc3)C2=O)cc1,-11.9% (inactive)
19,COc1ccc(-n2nnnc2-c2nc3ccccc3s2)cc1,50.3% (active)
20,CCN1C(=O)C(C(=O)NC(C)c2ccccc2)C2CC1(C)Oc1ccccc12 (centres undefined),7.17% (inactive)
21,CC(=O)N1CCN(C(=O)c2cccc(S(=O)(=O)Nc3ccc(C)cc3)c2)CC1,-6.08% (inactive)
22,Cc1csc(NC(=O)c2ccc(C)s2)n1,-2.73% (inactive)
23,Cc1c(CCO)c(=O)[nH]n1C(=O)c1c(F)cccc1F,13.4% (inactive)
24,O=C(COC(=O)c1ccc(O)cc1O)NNC(=O)c1cccs1,-4.38% (inactive)

# Source: PubChem BioAssay AID2540 (Sanford-Burnham Center for Chemical Genomics, 2010)
